The whole screen tested about 340,000 compounds, of which about 1,400 (0.41%) were called active. Inconclusive results (about 4%) are left out. Calls follow the shape of the full dose curve; cell line not stated here. For the sample, actives were picked, then their nearest neighbours and some compounds at random.
Experiment: qHTS for Antagonists of gsp, the Etiologic Mutation Responsible for Fibrous Dysplasia/McCune-Albright Syndrome: qHTS; also: nearly all actives have a fitted effect of over 65% in size
Settings: gsp-mutant cells, cAMP HTRF, 30 min; series mostly up to 76.9 µM
In short: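 Cells in G418 medium, seeded 16-24 h, 37C; buffer exchange to DPBS + 1 mM CaCl2, 0.5 mM MgCl2, 0.05% BSA; cpds in DMSO + […] (300 uM stock), 30 min 37C; HTRF cAMP detection.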
Potency is read from the fitted curve at half-maximal effect.

Potency, active:
Cc1nn(-c2ccccc2)c(C)c1NC(=O)COc1ccc(Cl)cc1Cl 50.1 µM, COc1ccc(-c2sc3ccc(OC)cc3c2C#Cc2ccccn2)cc1 28.2 µM, CC(C)OCCCNc1ncnc2c1[nH]c1ccc(F)cc12 39.8 µM, NS(=O)(=O)c1cccc(NC(=O)CSc2nc3ccccc3n2-c2ccccc2)c1 28.2 µM

Potency, inactive:
C(=N/Nc1cc(N2CCOCC2)nc(N2CCOCC2)n1)/c1ccccc1, O=C(CC(=O)c1cccnc1)c1ccccc1, CC(C)=CCc1ccc(O)c(=O)cc1C(C)C, CCn1nccc1C(=O)Nc1ccc(Cl)c(Cl)c1, CC(Nc1ccc([N+](=O)[O-])cc1[N+](=O)[O-])c1ccccc1 (stereo unspecified), NC1=NOC(=O)C1C1CCCCC1 (stereo unspecified), CCn1c(=O)c(C(=O)NCc2ccc3c(c2)OCO3)c(O)c2ccccc21, O=C(Nc1ccc(NC(=O)c2ccc3c(c2)OCO3)cc1)c1cccc(Cl)c1, CCN(CC)C(=O)c1sc(NC(=O)c2ccco2)c(C#N)c1C, O=C1NC(c2ccccc2)Cc2ccncc21 (stereo unspecified), CN(C)/N=C/c1cc(Cl)cc([N+](=O)[O-])c1O, Cc1cccc(N=Nc2c(C)[nH]n(-c3ccccc3)c2=O)c1, CC(C)(C)S(=O)(=O)N1Cc2cc(CO)cc(CCO)c2[C@H]1CCO, C=CCCC(=O)N1C[C@H]2CON(C)[C@H]2C[C@H]1c1cccc(Nc2ccccc2)c1, COc1ccc(/C=C2\SC(=O)N(CCC(=O)NCCCn3ccnc3)C2=O)cc1, Cc1cc(C(=O)NC2CCCc3c2cnn3-c2cccc(C)c2C)c(C)o1 (stereo unspecified), O=C(COC(=O)c1ccc(O)cc1O)NC(=O)c1ccccc1, CN(C(=O)c1cccc(NC(=O)Cc2ccc(NC(=O)C3CCN(C(=O)C4CCCCC4)CC3)cc2)c1)C1CCC1, COc1ccc2sc(-c3ccc(N(C)C)cc3)c(-c3ccc4cc[nH]c4c3)c2c1, O=C(NC1=CC(=O)c2ccccc2C1=O)c1ccccc1, O=C(Nc1ccccc1)c1ccc2c(c1)OCCCO2, COc1ccc(N)c(C)c1
